In PMC12820563, “FoxP3 forms a head-to-head dimer in vivo and stabilizes its multimerization on adjacent microsatellites”:
Over roughly 16,000 sequences, “rpm ratio (pull-down/input)” has its median near 0.94; the highest 2% begin near 1.7. The sample holds the highest values, similar sequences and a random draw of the others, so the mix is not that of the screen.

target: T1, MBP-FoxP1dN (Mus musculus, UniProt P58462 326-579); test: PD-seq (MBP pull-down with sequencing); 20 mM Tris-HCl pH 7.5, 100 mM NaCl, 1.5 mM MgCl2, 0.4 uM protein, 0.1 uM dsDNA library, 30 min, room temperature, amylose pull-down; high values mean tight binding; conditions: protein: recombinant; tags: His6-MBP; chain copies: 2; dsDNA, one strand shown
T1 sequence: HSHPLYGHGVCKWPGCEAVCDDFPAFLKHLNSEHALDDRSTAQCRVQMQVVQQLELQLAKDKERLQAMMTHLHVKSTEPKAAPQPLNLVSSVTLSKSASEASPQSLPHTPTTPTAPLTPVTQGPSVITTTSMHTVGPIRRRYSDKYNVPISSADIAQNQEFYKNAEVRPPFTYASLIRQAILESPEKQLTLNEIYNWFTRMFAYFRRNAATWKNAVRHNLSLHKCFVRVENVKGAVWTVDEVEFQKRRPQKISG
Summary of the method: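 Protein and DNA were mixed at 0.4 µM and 0.1 µM and held for 30 min at room temperature in Tris pH 7.5 buffer with NaCl and MgCl2; the protein was a His6-MBP-tagged, N-terminally truncated mouse FoxP3 or FoxP1 fragment from E. coli, and the DNA a Klenow-filled double-stranded degenerate library. Amylose resin captured the complexes, which were washed three times. Binding is read as reads-per-million enrichment of pull-down versus input after Illumina sequencing, with replicates pooled.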

Question: Which binding signal does the source give for “GATGATTGTTCTCCCAGCTGATGAATTTGCATGATCGAGTAAACAAATTTTCCTAATCTTTCTGTTCAAGCGCCATCTAC” here?
Answer: 1.05 RPM ratio (pull-down/input)

Question: For “GATGATTGTTCTCCCAGCTGATGAATTTCTGACATCGAGTAAACAAATTTTCCTAATCTTTCTGTTCAAGCGCCATCTAC”, which binding signal is on record?
Answer: 0.96 RPM ratio (pull-down/input)

Question: For “GATGATTGTTCTCCCAGCTGATGAATTTCAGTTATCGAGTAAACAAATTTTCCTAATCTTTCTGTTCAAGCGCCATCTAC”, which binding signal is on record?
Answer: 1.02 RPM ratio (pull-down/input)

Question: How did the binding signal turn out when “GATGATTGTTCTCCCAGCTGATGAATTTCTGTACTCGAGTAAACAAATTTTCCTAATCTTTCTGTTCAAGCGCCATCTAC” was run?
Answer: 0.909 RPM ratio (pull-down/input)

Question: How did the binding signal turn out when “GATGATTGTTCTCCCAGCTGATGAATTAGTGTTTTCGAGTAAACAAATTTTCCTAATCTTTCTGTTCAAGCGCCATCTAC” was run?
Answer: 2.42 RPM ratio (pull-down/input)

Question: Which binding signal does the source give for “GATGATTGTTCTCCCAGCTGATGAATTTATTTTTTCGAGTAAACAAATTTTCCTAATCTTTCTGTTCAAGCGCCATCTAC” here?
Answer: 1.41 RPM ratio (pull-down/input)

Question: “GATGATTGTTCTCCCAGCTGATGAATTTTGCTATTCGAGTAAACAAATTTTCCTAATCTTTCTGTTCAAGCGCCATCTAC” was tested. Which binding signal did it give?
Answer: 1.32 RPM ratio (pull-down/input)

Question: With “GATGATTGTTCTCCCAGCTGATGAATTACAGTGTTCGAGTAAACAAATTTTCCTAATCTTTCTGTTCAAGCGCCATCTAC” as the sequence, how does the binding signal read?
Answer: 1.16 RPM ratio (pull-down/input)

Question: “GATGATTGTTCTCCCAGCTGATGAATTAATTACATCGAGTAAACAAATTTTCCTAATCTTTCTGTTCAAGCGCCATCTAC” was tested. Which binding signal did it give?
Answer: 1.26 RPM ratio (pull-down/input)

Question: With “GATGATTGTTCTCCCAGCTGATGAATTGGACAAATCGAGTAAACAAATTTTCCTAATCTTTCTGTTCAAGCGCCATCTAC” as the sequence, how does the binding signal read?
Answer: 1.05 RPM ratio (pull-down/input)

Question: “GATGATTGTTCTCCCAGCTGATGAATTGAATTTGTCGAGTAAACAAATTTTCCTAATCTTTCTGTTCAAGCGCCATCTAC” was tested. Which binding signal did it give?
Answer: 0.98 RPM ratio (pull-down/input)

Question: “GATGATTGTTCTCCCAGCTGATGAATTTACATAATCGAGTAAACAAATTTTCCTAATCTTTCTGTTCAAGCGCCATCTAC” was tested. Which binding signal did it give?
Answer: 1.76 RPM ratio (pull-down/input)

Question: How did the binding signal turn out when “GATGATTGTTCTCCCAGCTGATGAATTTTGCATCTCGAGTAAACAAATTTTCCTAATCTTTCTGTTCAAGCGCCATCTAC” was run?
Answer: 1.52 RPM ratio (pull-down/input)

Question: With “GATGATTGTTCTCCCAGCTGATGAATTTGTTTAGTCGAGTAAACAAATTTTCCTAATCTTTCTGTTCAAGCGCCATCTAC” as the sequence, how does the binding signal read?
Answer: 2.24 RPM ratio (pull-down/input)

Question: Which binding signal does the source give for “GATGATTGTTCTCCCAGCTGATGAATTGATTATTTCGAGTAAACAAATTTTCCTAATCTTTCTGTTCAAGCGCCATCTAC” here?
Answer: 1.39 RPM ratio (pull-down/input)

Question: With “GATGATTGTTCTCCCAGCTGATGAATTCGTGTTGTCGAGTAAACAAATTTTCCTAATCTTTCTGTTCAAGCGCCATCTAC” as the sequence, how does the binding signal read?
Answer: 2.52 RPM ratio (pull-down/input)

Question: Which binding signal does the source give for “GATGATTGTTCTCCCAGCTGATGAATTGTCACATTCGAGTAAACAAATTTTCCTAATCTTTCTGTTCAAGCGCCATCTAC” here?
Answer: 1.2 RPM ratio (pull-down/input)

Question: “GATGATTGTTCTCCCAGCTGATGAATTACTTCGATCGAGTAAACAAATTTTCCTAATCTTTCTGTTCAAGCGCCATCTAC” was tested. Which binding signal did it give?
Answer: 1.01 RPM ratio (pull-down/input)

Question: How did the binding signal turn out when “GATGATTGTTCTCCCAGCTGATGAATTATCATCATCGAGTAAACAAATTTTCCTAATCTTTCTGTTCAAGCGCCATCTAC” was run?
Answer: 1.12 RPM ratio (pull-down/input)

Question: How did the binding signal turn out when “GATGATTGTTCTCCCAGCTGATGAATTCATCAGCTCGAGTAAACAAATTTTCCTAATCTTTCTGTTCAAGCGCCATCTAC” was run?
Answer: 0.818 RPM ratio (pull-down/input)

Question: “GATGATTGTTCTCCCAGCTGATGAATTATGTTTGTCGAGTAAACAAATTTTCCTAATCTTTCTGTTCAAGCGCCATCTAC” was tested. Which binding signal did it give?
Answer: 2.67 RPM ratio (pull-down/input)

Question: With “GATGATTGTTCTCCCAGCTGATGAATTCTCCCAATCGAGTAAACAAATTTTCCTAATCTTTCTGTTCAAGCGCCATCTAC” as the sequence, how does the binding signal read?
Answer: 0.958 RPM ratio (pull-down/input)

Question: For “GATGATTGTTCTCCCAGCTGATGAATTGTTTGCATCGAGTAAACAAATTTTCCTAATCTTTCTGTTCAAGCGCCATCTAC”, which binding signal is on record?
Answer: 2.26 RPM ratio (pull-down/input)

Question: Which binding signal does the source give for “GATGATTGTTCTCCCAGCTGATGAATTGCATCTATCGAGTAAACAAATTTTCCTAATCTTTCTGTTCAAGCGCCATCTAC” here?
Answer: 1.75 RPM ratio (pull-down/input)

Question: How did the binding signal turn out when “GATGATTGTTCTCCCAGCTGATGAATTATTTATGTCGAGTAAACAAATTTTCCTAATCTTTCTGTTCAAGCGCCATCTAC” was run?
Answer: 1.83 RPM ratio (pull-down/input)

Question: Which binding signal does the source give for “GATGATTGTTCTCCCAGCTGATGAATTGGTGTTGTCGAGTAAACAAATTTTCCTAATCTTTCTGTTCAAGCGCCATCTAC” here?
Answer: 2.78 RPM ratio (pull-down/input)

Question: With “GATGATTGTTCTCCCAGCTGATGAATTGTTTTTTTCGAGTAAACAAATTTTCCTAATCTTTCTGTTCAAGCGCCATCTAC” as the sequence, how does the binding signal read?
Answer: 2.25 RPM ratio (pull-down/input)

Question: “GATGATTGTTCTCCCAGCTGATGAATTACTGATTTCGAGTAAACAAATTTTCCTAATCTTTCTGTTCAAGCGCCATCTAC” was tested. Which binding signal did it give?
Answer: 1.24 RPM ratio (pull-down/input)

Question: With “GATGATTGTTCTCCCAGCTGATGAATTGATCTATTCGAGTAAACAAATTTTCCTAATCTTTCTGTTCAAGCGCCATCTAC” as the sequence, how does the binding signal read?
Answer: 1.15 RPM ratio (pull-down/input)

Question: Which binding signal does the source give for “GATGATTGTTCTCCCAGCTGATGAATTAGTAGTATCGAGTAAACAAATTTTCCTAATCTTTCTGTTCAAGCGCCATCTAC” here?
Answer: 1.2 RPM ratio (pull-down/input)

Question: How did the binding signal turn out when “GATGATTGTTCTCCCAGCTGATGAATTTTCTGGCTCGAGTAAACAAATTTTCCTAATCTTTCTGTTCAAGCGCCATCTAC” was run?
Answer: 0.777 RPM ratio (pull-down/input)

Question: How did the binding signal turn out when “GATGATTGTTCTCCCAGCTGATGAATTCAAGCCCTCGAGTAAACAAATTTTCCTAATCTTTCTGTTCAAGCGCCATCTAC” was run?
Answer: 0.749 RPM ratio (pull-down/input)

Question: Which binding signal does the source give for “GATGATTGTTCTCCCAGCTGATGAATTTGTTGATTCGAGTAAACAAATTTTCCTAATCTTTCTGTTCAAGCGCCATCTAC” here?
Answer: 2.39 RPM ratio (pull-down/input)

Question: With “GATGATTGTTCTCCCAGCTGATGAATTTGCTCGATCGAGTAAACAAATTTTCCTAATCTTTCTGTTCAAGCGCCATCTAC” as the sequence, how does the binding signal read?
Answer: 0.994 RPM ratio (pull-down/input)

Question: “GATGATTGTTCTCCCAGCTGATGAATTAGTGAGATCGAGTAAACAAATTTTCCTAATCTTTCTGTTCAAGCGCCATCTAC” was tested. Which binding signal did it give?
Answer: 0.857 RPM ratio (pull-down/input)

Question: For “GATGATTGTTCTCCCAGCTGATGAATTGGTGCATTCGAGTAAACAAATTTTCCTAATCTTTCTGTTCAAGCGCCATCTAC”, which binding signal is on record?
Answer: 1.35 RPM ratio (pull-down/input)

Question: With “GATGATTGTTCTCCCAGCTGATGAATTCCCACGATCGAGTAAACAAATTTTCCTAATCTTTCTGTTCAAGCGCCATCTAC” as the sequence, how does the binding signal read?
Answer: 0.81 RPM ratio (pull-down/input)
